Experiment [1] can be described thus: inhibitors of TNFa-induced NFkB p65 translocation, primary screen, imaging, HUVEC, MLSMR starter and 10KST1 sets (AID 438;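 active = inhibition above 20% together with a positive visual image hit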;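 note: compound added about 3h40 before a 20 min TNFalpha stimulation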;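 for inhibition: signal is the nuclear over cytoplasmic p65 intensity ratio per well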). The conditions noted are these: HUVEC TNFa-induced p65 nuclear translocation; cell count: measured here: nuclei count (cytotoxicity indicator), at 2.08 µM; inhibition: at 2 µM, stronger effect = higher value, 0% TNFa-plus-vehicle, 100% no-TNFa wells.

Experiment [2] in a line: reduction of polyQ htt aggregates in cells – imaging, exon1htt(103Q)mCFP cells, high-content imaging, primary screen (AID 483;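 active = visual image review flags a hit and inhibition of aggregation exceeds 20%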;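 note: compound exposure lasted 3 days before fixation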;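 for nuclei count: percent of the per-plate median nuclei count of sample wells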). The conditions noted are these: exon1htt(103Q)mCFP cell line, aggregate imaging, at 2 µM; inhibition of aggregation: stronger effect = higher value; nuclei count: measured here: cell count, toxicity.
Experiment [3] in a line: endothelial E-selectin expression blockers – imaging, HUVEC, immunofluorescence, MLSMR starter and 10KST1 sets, primary screen (AID 487;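 active = visually confirmed hit in the image check and inhibition above 20%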;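 for inhibition: signal is fraction of cell area covered by stained E-selectin grains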;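 for nuclei count: 100% = median nuclei count of all wells on the same plate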). The conditions noted are these: HUVEC TNFalpha-induced E-selectin immunofluorescence imaging, at 2 µM; inhibition: stronger effect = higher value; nuclei count: measured here: cell number, toxicity.
The target in experiment [4] is Voltage-gated potassium channel subunit beta-2 (Rattus norvegicus) (UniProt P62483). The experiment in a line: inhibitors of rat Kvbeta2 reductase activity – biochemical, NADPH fluorescence, primary screen (AID 622;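 active = fluorescence slope higher than the sample average by over 3 SD, cut at about -0.22 in these data, passing the limit was not always enough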;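 note: slope of raw intensity against log time taken from 70 to 1610 s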). The conditions noted are these: recombinant KvBeta, 4-cyanobenzaldehyde reduction, at 10 µM, stronger effect = higher value.
For experiment [5] the target is unchanged. The experiment is described as follows: enhancers of rat Kvbeta2 NADPH turnover – biochemical, NADPH fluorescence, primary screen (AID 623;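 active = NADPH fluorescence slope more negative than the mean of all samples by about 3 SD, 99.7% confidence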;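 note: fluorescence intensity change per second fitted from 20 to 320 s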). The conditions noted are these: Recombinant KvBeta, NADPH fluorescence decrease slope, 10 min; at 10 µM; stronger effect = lower value.
Experiment [6] deals with Alpha-2C adrenergic receptor (Homo sapiens) (UniProt P18825). The experiment in a line: compounds altering alpha2C-coupled GIRK flux – cell-based, HEK293 alpha2C/GIRK1/2, thallium flux, primary screen (AID 624;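 active = fluorescence slope after compound addition differing from the mean of all screened samples at 99.7% confidence, in either direction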;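 note: slope of fluorescence ratio to pre-addition baseline per second over 15 to 24 s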). The conditions noted are these: thallium flux BTC fluorescence, at 10 µM, actives lie on both sides.
Experiment [7] can be described thus: blockers of RIG-like receptor reporter activation – cell-based, Sendai virus stimulus, luciferase, 10K MLSCN set, TLR/RLR signaling modifier project, primary screen (AID 602276).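 Note: firefly luciferase from ISG56 promoter only with Renilla not read in this screen; 0% = Sendai virus plus DMSO and 100% = medium plus DMSO without virus.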 The conditions noted are these: HEK293 RL24 IRF3 luciferase reporter, at 10 µM, stronger effect = higher value.
The nature of experiment [8]: TLR3 IRF3 reporter activation blockers – cell-based, poly I:C stimulus, luciferase, 10K MLSCN set, primary screen (AID 602277;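 active = inhibition of the reporter signal at or above 50%; inactive = inhibition below 50%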). The conditions noted are these: HEK293-TLR3 RL24 IRF3 luciferase reporter, at 10 µM, stronger effect = higher value.

The structures appear in SMILES notation. The source made the active and inactive calls.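 Rule for the calls, unless noted: active = inhibition at or above 50% at 10 µM; inactive = inhibition below 50%.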

Alpha-2C adrenergic receptor (Homo sapiens), sequence (P18825 whole entry, looked up): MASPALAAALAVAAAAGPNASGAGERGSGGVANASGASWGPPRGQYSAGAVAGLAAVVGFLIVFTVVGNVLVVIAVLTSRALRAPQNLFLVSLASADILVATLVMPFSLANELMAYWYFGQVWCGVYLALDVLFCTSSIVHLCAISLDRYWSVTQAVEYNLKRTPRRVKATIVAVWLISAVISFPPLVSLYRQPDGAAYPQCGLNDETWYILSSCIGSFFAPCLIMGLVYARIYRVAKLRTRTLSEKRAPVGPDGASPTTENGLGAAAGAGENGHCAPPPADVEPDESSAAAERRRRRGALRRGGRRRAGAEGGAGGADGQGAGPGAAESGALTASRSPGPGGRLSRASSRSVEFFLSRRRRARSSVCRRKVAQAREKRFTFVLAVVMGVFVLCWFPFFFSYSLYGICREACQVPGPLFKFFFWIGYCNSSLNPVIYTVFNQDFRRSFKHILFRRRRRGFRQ
Voltage-gated potassium channel subunit beta-2 (Rattus norvegicus), sequence (P62483 whole entry, looked up): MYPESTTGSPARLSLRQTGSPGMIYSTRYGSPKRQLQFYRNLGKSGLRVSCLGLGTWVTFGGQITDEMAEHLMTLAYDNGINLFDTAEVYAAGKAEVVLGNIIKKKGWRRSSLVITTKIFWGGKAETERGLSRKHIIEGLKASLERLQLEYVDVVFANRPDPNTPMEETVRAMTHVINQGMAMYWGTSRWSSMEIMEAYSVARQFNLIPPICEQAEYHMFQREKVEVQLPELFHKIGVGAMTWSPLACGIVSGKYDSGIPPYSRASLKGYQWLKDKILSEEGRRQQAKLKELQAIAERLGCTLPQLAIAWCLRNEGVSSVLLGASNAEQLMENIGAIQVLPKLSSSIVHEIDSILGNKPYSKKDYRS

`Cc1nnc(SCC(=O)Nc2c(Cl)cccc2Cl)[nH]c1=O`: the cell count in experiment [1] was determined as 598. Moreover, the inhibition in experiment [1] is 1.1% (inactive); in experiment [3], 17.8% (inactive); in experiment [7] it was 8.99% (inactive); in experiment [8], 41.1% (inactive). The inhibition of aggregation in experiment [2] was 17.6% (inactive). Further, the nuclei count in experiment [2] was 87%; in experiment [3], 103%. Also, the fluorescence slope in experiment [4] was -0.553 (inactive). In addition, the NADPH fluorescence slope in experiment [5] is -4.3e-05 (inactive). The slope in experiment [6] was 0.00796 (inactive).

`Cc1[nH]nc2c1C(=O)CCC2`: the cell count in experiment [1] is 639. Besides, the inhibition was 10.7% (inactive) in experiment [1], 14.9% (inactive) in experiment [3], -1.33% (inactive) in experiment [7] and 0.12% (inactive) in experiment [8]. For the same compound, the inhibition of aggregation in experiment [2] is 27.4% (inactive). Further, the nuclei count came to 96.1% in experiment [2] and 95.1% in experiment [3]. Also, the fluorescence slope in experiment [4] was -0.366 (inactive). Moreover, the NADPH fluorescence slope in experiment [5] was -3.1e-05 (inactive). Moreover, the slope in experiment [6] was 0.00524 (inactive).

Take `COc1ccc(C(=O)N(CCN2CCOCC2)CC(=O)NC2CCCC2)cc1OC`: the cell count in experiment [1] amounted to 402. The inhibition was 0.5% (inactive) in experiment [1], -41.4% (inactive) in experiment [3], -8.79% (inactive) in experiment [7] and -6.82% (inactive) in experiment [8]. Further, in experiment [2], the inhibition of aggregation is -20.8% (inactive). Further, the figures for the nuclei count in experiment [2] and in experiment [3] were 108% and 109%, respectively. For the same compound, in experiment [4], the fluorescence slope is -0.597 (inactive). Moreover, in experiment [5], the NADPH fluorescence slope was -5.3e-05 (inactive). Also, in experiment [6], the slope was 0.00354 (inactive).

Consider `Cc1cccc(Nc2nc3c(c(=O)n(C)c(=O)n3C)n2Cc2ccccc2)c1`, for which the cell count in experiment [1] was determined as 470. The inhibition in experiment [1] was 7.2% (inactive); in experiment [3], -73.5% (inactive); in experiment [7] it was 3.57% (inactive); in experiment [8], 20.4% (inactive). For the same compound, the inhibition of aggregation in experiment [2] is 6.5% (inactive). Moreover, the figures for the nuclei count in experiment [2] and in experiment [3] were 94.7% and 106%, respectively. For the same compound, the fluorescence slope in experiment [4] was -0.588 (inactive). Moreover, in experiment [5], the NADPH fluorescence slope was -2.8e-05 (inactive). For the same compound, the slope in experiment [6] is 0.00618 (inactive).

Turning to `Cc1cccc(N2CCN(C(=O)Cn3nc(Cc4ccncc4)c4ccccc4c3=O)CC2)c1C`, the cell count in experiment [1] amounted to 895. Moreover, the inhibition is -5.5% (inactive) in experiment [1], -72% (inactive) in experiment [3], 4.52% (inactive) in experiment [7] and 5.5% (inactive) in experiment [8]. Moreover, the inhibition of aggregation in experiment [2] was 14.3% (inactive). For the same compound, the nuclei count was 103% in experiment [2] and 118% in experiment [3]. The fluorescence slope in experiment [4] is -0.563 (inactive). Further, the NADPH fluorescence slope in experiment [5] is -4.2e-05 (inactive). The slope in experiment [6] was 0.00577 (inactive).

Turning to `CC(Sc1nc(-c2ccccc2)cc(C(F)(F)F)n1)C(=O)N1CCCC1` (centres undefined), the cell count in experiment [1] worked out at 698. Also, the inhibition is -1.1% (inactive) in experiment [1], -83% (inactive) in experiment [3], 5.88% (inactive) in experiment [7] and 16.9% (inactive) in experiment [8]. Also, in experiment [2], the inhibition of aggregation was -38.4% (inactive). In addition, the nuclei count in experiment [2] is 118%; in experiment [3], 133%. Also, the fluorescence slope in experiment [4] was -0.506 (inactive). The NADPH fluorescence slope in experiment [5] was 3.3e-05 (inactive). In experiment [6], the slope is 0.00611 (inactive).

On to `O=S(=O)(Nc1ncccn1)c1ccc(Nc2ncnc3ccccc23)cc1`, for which the cell count in experiment [1] turned out to be 623. The inhibition was -16.4% (inactive) in experiment [1], -6% (inactive) in experiment [3], -24.5% (inactive) in experiment [7] and 12.4% (inactive) in experiment [8]. For the same compound, the inhibition of aggregation in experiment [2] was -7.6% (inactive). Besides, the results for the nuclei count in experiment [2] and in experiment [3] were 89.3% and 105%, respectively. Also, the fluorescence slope in experiment [4] is -0.459 (inactive). Also, the NADPH fluorescence slope in experiment [5] is -4.3e-05 (inactive). Further, in experiment [6], the slope is 0.00604 (inactive).

In the case of `O=c1c2c(-c3ccccc3)csc2nc2n1CCC2`, in experiment [1], the cell count is 518. Also, the inhibition in experiment [1] was -18.3% (inactive); in experiment [3], 20.1% (inactive); in experiment [7] it was -15.3% (inactive); in experiment [8], 1.9% (inactive). In experiment [2], the inhibition of aggregation is -0.8% (inactive). Moreover, the nuclei count came out at 87% in experiment [2] and 144% in experiment [3]. Besides, the fluorescence slope in experiment [4] was -0.588 (inactive). In experiment [5], the NADPH fluorescence slope is -8.9e-06 (inactive). Also, the slope in experiment [6] is 0.00513 (inactive).

As for `O=C(c1ccc(Cl)s1)N1CCN(c2nc3ccccc3s2)CC1`, the cell count in experiment [1] was determined as 721. Further, the inhibition is -17.3% (inactive) in experiment [1], -31.6% (inactive) in experiment [3], 8.1% (inactive) in experiment [7] and 6.32% (inactive) in experiment [8]. Besides, the inhibition of aggregation in experiment [2] was -16.4% (inactive). The nuclei count in experiment [2] turned out to be 104%; in experiment [3] it was 107%. Further, in experiment [4], the fluorescence slope is -0.392 (inactive). The NADPH fluorescence slope in experiment [5] is 2e-05 (inactive). Further, the slope in experiment [6] is 0.00557 (inactive).

Consider `COC(=O)c1cccc(NC(=O)Cc2coc3cc(OC)ccc23)c1`, for which the cell count in experiment [1] worked out at 402. The inhibition in experiment [1] was 11.4% (inactive); in experiment [3] it was -64.1% (inactive); in experiment [7], 4.7% (inactive); in experiment [8] it was -15.2% (inactive). For the same compound, in experiment [2], the inhibition of aggregation was 5.4% (inactive). The nuclei count was determined as 75.4% in experiment [2] and 120% in experiment [3]. For the same compound, in experiment [4], the fluorescence slope was -0.595 (inactive). Besides, the NADPH fluorescence slope in experiment [5] was -6.1e-06 (inactive). The slope in experiment [6] is 0.0055 (inactive).

`Cc1cc(C)n(CC(=O)O)n1`: the cell count in experiment [1] was determined as 341. The inhibition was -1.8% (inactive) in experiment [1], -49.5% (inactive) in experiment [3], 12.8% (inactive) in experiment [7] and 18.3% (inactive) in experiment [8]. Moreover, the inhibition of aggregation in experiment [2] is -4.2% (inactive). The nuclei count in experiment [2] was 102%; in experiment [3], 121%. Also, the fluorescence slope in experiment [4] was -0.317 (inactive). The NADPH fluorescence slope in experiment [5] was -5.4e-05 (inactive). For the same compound, the slope in experiment [6] was 0.0047 (inactive).

On to `CC(C)Cc1cc(C(=O)Nc2c(F)cc(F)cc2Br)no1`, for which, in experiment [1], the cell count was 783. The inhibition in experiment [1] is 7.4% (inactive); in experiment [3] it was -4.5% (inactive); in experiment [7], -6.27% (inactive); in experiment [8], 2.03% (inactive). Moreover, the inhibition of aggregation in experiment [2] was -5% (inactive). Further, the nuclei count in experiment [2] was determined as 114%; in experiment [3], 120%. In experiment [4], the fluorescence slope is -0.594 (inactive). The NADPH fluorescence slope in experiment [5] is 3.8e-06 (inactive). For the same compound, the slope in experiment [6] is 0.00483 (inactive).

On to `Cc1ccc(N2CCN(CCc3nc4cc(NS(C)(=O)=O)ccc4n3C)CC2)cc1`, for which the cell count in experiment [1] was 322. The inhibition was 7% (inactive) in experiment [1], 21.6% (inactive) in experiment [3], -11.6% (inactive) in experiment [7] and -19.7% (inactive) in experiment [8]. The inhibition of aggregation in experiment [2] is 2% (inactive). Further, the nuclei count in experiment [2] was 90.6%; in experiment [3], 122%. Also, in experiment [4], the fluorescence slope is -0.531 (inactive). Also, in experiment [5], the NADPH fluorescence slope is -3.7e-05 (inactive). The slope in experiment [6] was 0.00789 (inactive).

Regarding `COc1ccccc1C1CC(c2ccc(C)cc2)Nc2ncnn21` (centres undefined), the cell count in experiment [1] is 332. In addition, the inhibition was 0.7% (inactive) in experiment [1], -37.9% (inactive) in experiment [3], -7.75% (inactive) in experiment [7] and -0.278% (inactive) in experiment [8]. In addition, in experiment [2], the inhibition of aggregation was -31.6% (inactive). Moreover, the nuclei count in experiment [2] turned out to be 109%; in experiment [3], 119%. Besides, the fluorescence slope in experiment [4] was -0.425 (inactive). Moreover, the NADPH fluorescence slope in experiment [5] is 4.9e-05 (inactive). Moreover, in experiment [6], the slope is 0.00745 (inactive).

The values above are taken from PubChem BioAssay.
